LmPK inh: inhibitors of Leishmania mexicana pyruvate kinase. Q27686. purified LmPK, Kinase-Glo ATP luminescence, 1 h. Potency, µM (highest dose often 57.5 µM), most hits filed as inhibitors. actives 0.37% (n = 290,000)
Target sequence (Q27686 whole entry, looked up): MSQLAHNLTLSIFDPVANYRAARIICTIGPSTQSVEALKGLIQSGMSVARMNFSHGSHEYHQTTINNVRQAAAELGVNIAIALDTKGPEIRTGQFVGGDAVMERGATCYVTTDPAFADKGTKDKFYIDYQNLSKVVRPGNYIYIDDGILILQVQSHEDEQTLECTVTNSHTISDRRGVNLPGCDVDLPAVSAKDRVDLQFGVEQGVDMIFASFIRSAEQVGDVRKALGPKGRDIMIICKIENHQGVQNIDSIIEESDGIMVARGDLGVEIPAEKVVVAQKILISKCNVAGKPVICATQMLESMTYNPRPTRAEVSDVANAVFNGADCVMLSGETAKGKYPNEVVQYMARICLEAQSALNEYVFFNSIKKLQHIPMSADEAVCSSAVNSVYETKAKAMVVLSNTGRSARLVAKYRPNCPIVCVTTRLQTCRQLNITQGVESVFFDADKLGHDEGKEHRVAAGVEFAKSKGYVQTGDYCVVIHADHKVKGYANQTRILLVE
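Screened at intermediate enzyme activity to detect both inhibitors and activators: LmPK at 0.1 nM, with a 0.5 nM enzyme column as activation reference. PEP 0.5 mM, ADP 0.1 mM; ATP detected by luminescence after 1 h.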
Shiga inhibitor: inhibitors of Shiga toxin in Vero cells. AID 2315. actives 9.2% (n = 290,000). inhibition, % at 38.7 µM. Vero cells, Shiga toxin protein synthesis inhibition reporter; in the data active = inhibition mostly above about 28%, no sharp cut-off; inactive = mostly below about 43%
Cycloheximide cs: counter-screen hit for Shiga toxin inhibitors, cycloheximide; cell reporter, cycloheximide protein synthesis inhibition counterscreen; max response, %; actives 12% (n = 300,000); AID 2314; in the data active = max response mostly above about 13%, no sharp cut-off; inactive = mostly below about 14%; note: read at 38.3 µM for the half of the compounds with a filed dose
RE007 growth inh: less growth of the S. pombe RE007 Vpr strain. Potency, µM (top dose mostly 92.2 µM), usual class: inhibitors. actives 0.21% (n = 360,000). S. pombe RE007 Vpr strain, BacTiter-Glo ATP luminescence, 24 h; active = well fitted falling curve with a large enough effect; inconclusive = small, poorly fitted or top-dose-only effect; inactive = no such curve, though single readings can be large or run the other way; note: nearly all actives have a fitted effect of over 50% in size
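Fission yeast strain RE007, carrying one chromosomally integrated HIV-1 vpr copy, was seeded at OD 0.01 in PMG+AL medium with 23 nL pinned compound. After 24 h at 30 °C and 99% humidity, viability was read by BacTiter-Glo luminescence.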
Tb PYK inh: inhibitors of Trypanosoma brucei pyruvate kinase | TbPYK enzyme, Kinase-Glo Plus ATP luminescence, 45 min | Q57TT1 | actives 0.12% (n = 410,000) | Potency, µM (top dose mostly 76.8 µM), usual class: inhibitors; note: nearly all actives have a fitted effect of over 50% in size
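Activity of T. brucei pyruvate kinase was followed by Kinase-Glo Plus luminescence after the enzyme reacted 45 min at room temperature with 130 uM ADP (final) and substrate. Test compounds were added before ADP at multiple concentrations.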
Giardia FBPA inh: Giardia lamblia aldolase inhibition; A8B2U2; Potency, µM (titrated, usually from 59.6 µM), usual class: inhibitors; actives 0.71% (n = 290,000); purified Giardia FBPA; AID 2451; note: nearly all actives have a fitted effect of over 55% in size
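40 nM FBPA preincubated 10 min at RT with compound (up to 57.5 uM final), then substrate plus GAPDH/TPI/NAD/arsenate coupling and diaphorase/resazurin added. Fluorescence read after 20 min at RT, 525/598 nm.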
Numbers stand for hits; . = inactive; ? = inconclusive; / = not tested or not shown; + = active, no number; [ ] = another dose, or the depositor's remark. Shown is part of a subset that was picked to be rich in hits. Unless noted, calls come from the whole dose curve; as a rule, active = well fitted curve in the direction sought with a large enough effect; inconclusive = small, poorly fitted or top-dose-only effect, or another doubt; inactive = no such curve, though single readings can be large; an effect the other way counts as inactive or inconclusive.

SMILES | LmPK inh | Shiga inhibitor | Cycloheximide cs | RE007 growth inh | Tb PYK inh | Giardia FBPA inh
O=[N+]([O-])c1nn(-c2ccc3c(c2)OCCO3)n(O)c1=NCc1ccccc1Cl | . | 90.4 | 45.8 | . | . | .
Oc1c(CN2CCOCC2)cc(COCc2ccccc2)c2cccnc12 | . | . | 28 | . | . | .
NS(=O)(=O)c1ccc(CCNC(=O)c2ccc3nc(Cc4ccccc4)oc3c2)cc1 | / | / | / | / | . | /
COC(=O)CSc1nnc(-c2ccc(OC)cc2OC)o1 | . | . | . | . | . | .
CC1CCN(C(=O)c2ccc3c(c2)N(Cc2ccccc2)C(=O)c2ccccc2S3(=O)=O)CC1 | / | / | / | / | . | /
Cc1ccc2nc(-c3ccc(NC(=O)COC(=O)c4ccc(Br)o4)cc3)sc2c1 | . | 81 | 27 | . | . | .
COc1cc2c(cc1OC)/C(=C/C(=O)c1ccccc1)NCC2 | . | . | . | . | . | .
Cc1ccc(S(=O)(=O)N2CCc3cc(C(=O)N(C)Cc4ccccc4)ccc32)cc1 | / | / | / | / | . | /
Cc1cc(Nc2ccc(C)c(C)c2)n2cnnc2n1 | / | / | / | / | . | /
C#CCSc1nnc(-c2ccc(OC)cc2)o1 | . | . | 37 | . | . | .
CCOC(=O)c1c(C)[nH]c(C)c1S(=O)(=O)NCC(=O)Nc1cccc(SC)c1 | / | / | / | / | . | /
Clc1ccc(-c2nnn(Cc3nc4ccccc4s3)n2)cc1 | . | 96 | 25 | ? | . | .
O=C1CCN(C(=O)CCCn2c(=O)oc3ccccc32)CC1 | . | . | . | . | . | .
O=C(NP(=O)(N1CCCC1)N1CCCC1)C1=C(N2CCOCC2)/C(=C/c2cccc([N+](=O)[O-])c2)CC1 | . | . | . | . | . | .
O=C(NCc1ccccc1Cl)c1cc2ccccc2o1 | / | / | / | / | . | /
O=C(NC1(C(F)(F)F)NC(=O)N(CCc2ccccc2)C1=O)c1ccccc1Cl (centres undefined) | / | / | / | / | . | /
CC(C)C[C@@H](NC(=O)[C@@H](O)[C@H](N)Cc1ccccc1)C(=O)O | / | 34 | 40 | / | / | .
Cc1ccc(NC(=O)c2nnn(-c3ccc4c(c3)OCCO4)c2N)cc1 | . | 112 | 37 | . | . | .
COC(=O)Cc1csc(Nc2ccc(Cl)cc2)n1 | . | . | 22 | ? | . | .
COc1ccc2cc(CCC(C)=O)ccc2c1 | . | 92 | 56 | .[18.4 µM] | . | .
CC(NC(=O)CCc1nnc(-c2ccccc2)o1)c1ccccc1 (centres undefined) | . | 124 | 35 | . | . | .
CN(C)CCCNC(=S)Nc1ccc(Oc2ccccc2)cc1 | . | . | 26 | . | . | .
Cc1ccc(-c2ccc(=O)n(CCC(=O)N3CCC4(CC3)OCCO4)n2)cc1 | . | 138.1 | 46.5 | . | . | .
Cc1cc(NC(=O)C(C)C)ncc1NC(=O)c1ccco1 | . | . | . | / | / | .
Cc1ccc(C(=O)NCCOc2ccc(Cl)cc2)cc1 | . | 51 | 32 | . | . | .
SMILES | LmPK inh | Shiga inhibitor | Cycloheximide cs | RE007 growth inh | Tb PYK inh | Giardia FBPA inh
COc1ccc(-c2cc(-c3ccccc3O)[nH]n2)cc1 | . | 71 | 55 | ? | . | .
COc1cccc(C(=O)Nc2cnc(NC(=O)c3ccco3)cc2C)c1 | . | 47 | 16 | . | . | .
COc1ccc(-n2c(SCC(=O)NC3CCCCC3)nc3c([nH]c4ccccc43)c2=O)cc1 | / | / | / | / | . | /
O=C(CCSc1ccc(Cl)cc1)NC1CCCCC1 | . | . | . | . | . | .
COc1cccc(/C=N/NC(=S)Nc2cccc(S(=O)(=O)N(C)C)c2)c1 | . | . | . | . | . | .
Cc1ccc(N(C(=O)Nc2ccccc2)C2=NCC(C)S2)cc1 (centres undefined) | . | 90.9 | 22.5 | . | . | .
COc1ccccc1CCC(=O)Nc1nc2ccccc2[nH]1 | . | 69 | 40 | . | . | .
O=C(CSC1=Nc2ccccc2C2=NC(Cc3ccccc3)C(=O)N12)Nc1cccc(Cl)c1 (centres undefined) | / | / | / | / | . | /
O=[N+]([O-])c1cc(Cl)ccc1NCCNS(=O)(=O)c1ccccc1 | . | 36 | 19 | . | . | .
C=CCn1c(SCC(=O)Nc2ccc(-c3nc4ccc(C)cc4s3)cc2)nnc1-c1ccccc1 | . | 84 | 42 | . | . | .
O=C1C=C[C@@H](O)[C@H]2[C@@H]3C(=O)N(c4cccc(Oc5ccccc5)c4)C(=O)[C@@H]3CC[C@H]12 | / | / | / | / | / | .[12.9 µM]
Cc1cccc(NC(=O)c2cccc(C(=O)Nc3cccc(C)n3)c2)n1 | . | . | . | . | . | ?
CN(C)c1ccc(CNS(=O)(=O)c2ccc(-c3cc(C(F)(F)F)on3)s2)cc1 | / | / | / | / | . | /
O=C(CN1C(=O)S/C(=C\c2ccc(F)cc2)C1=O)Nc1cccc(S(=O)(=O)NCc2ccco2)c1 | . | 138.0 | 66.9 | . | . | .
O=C(CCc1ccccc1)NC(=S)Nc1ccccc1[N+](=O)[O-] | . | . | . | . | . | .
N/C(=N\OC(=O)c1cc([N+](=O)[O-])ccc1Cl)c1ccccn1 | . | 58.0 | 22.8 | . | . | .

Screens deposited in PubChem by National Center for Advancing Translational Sciences (NCATS).
